TrxR1 substrate = qHTS Assay for Substrates of Mammalian Selenoprotein Thioredoxin Reductase 1 (TrxR1): qHTS | Thioredoxin reductase 1, cytoplasmic (Rattus norvegicus), O89049 | purified TrxR1 substrate turnover, NADPH consumption readout | Potency, µM (top dose mostly 114 µM), without a hit: at the highest dose activity change, negative = substrate turnover | 390,000 tested, 0.01% active; also: nearly all actives have a fitted effect of over 50% in size
Target sequence (O89049 whole entry, looked up): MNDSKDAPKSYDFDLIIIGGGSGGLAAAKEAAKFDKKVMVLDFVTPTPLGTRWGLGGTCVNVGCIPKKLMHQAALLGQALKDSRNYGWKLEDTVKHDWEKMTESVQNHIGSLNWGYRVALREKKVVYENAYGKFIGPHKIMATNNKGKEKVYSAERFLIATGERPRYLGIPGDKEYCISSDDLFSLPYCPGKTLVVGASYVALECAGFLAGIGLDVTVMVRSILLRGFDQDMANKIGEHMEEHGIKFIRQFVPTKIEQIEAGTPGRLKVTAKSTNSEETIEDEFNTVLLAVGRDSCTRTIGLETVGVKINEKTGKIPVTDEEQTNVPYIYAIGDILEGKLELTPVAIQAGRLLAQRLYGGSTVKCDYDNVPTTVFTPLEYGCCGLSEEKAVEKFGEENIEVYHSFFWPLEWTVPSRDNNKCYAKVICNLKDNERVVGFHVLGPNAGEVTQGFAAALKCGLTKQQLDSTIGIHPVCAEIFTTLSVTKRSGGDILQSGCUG
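Rat TrxR1, dispensed at 90 nM, was prereduced with 400 uM NADPH (final) for 5 min at ~22 deg C, then incubated with compound 15 min before 400 uM selenite. A first-read NADPH fluorescence drop versus no-compound background flagged substrates.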
NPSR antagonist = qHTS Assay for Antagonists of the Neuropeptide S Receptor: cAMP Signal Transduction | CHO-NPSR cells, cAMP TR-FRET, antagonist mode | Potency, µM (titrated, usually from 38.3 µM), for inactives: top-dose activity change, negative = inhibition, actives largely listed as inhibitors | 220,000 tested, 1% active; also: nearly all actives have a fitted effect of over 50% in size
GALK inh = qHTS Assay for Inhibitors of Human Galactokinase (GALK); P51570; Purified GALK, Kinase-Glo residual ATP luminescence; Potency, µM (series often up to 57.5 µM), without a hit: top-dose activity change, negative = inhibition, usual class: inhibitors; 270,000 tested, 0.007% active; AID 1868, 2009
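Galactose (100 uM) and ATP (35 uM) were turned over by 5 nM GALK for 1 h at RT. Kinase-Glo Plus then converted the remaining ATP into a luminescent signal.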
rTrxR1 inhibitor = qHTS Assay for Inhibitors of Mammalian Selenoprotein Thioredoxin Reductase 1 (TrxR1): qHTS. Thioredoxin reductase 1, cytoplasmic (Rattus norvegicus), O89049. 390,000 tested, 1% active. recombinant rTrxR1, NADPH fluorescence consumption, selenite substrate. Potency, µM (doses to about 114 µM), for the others: at the highest dose activity change, negative = inhibition, most hits filed as inhibitors; also: nearly all actives have a fitted effect of over 65% in size
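Rat TrxR1 (90 nM in the dispensed reagent) was pre-reduced with 400 uM NADPH for 5 min at room temperature, then incubated with compound for 15 min. After 400 uM selenite was added, NADPH fluorescence (Ex 340/Em 450 nm) was followed for 8 min.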
Active calls of the source: *; ? = inconclusive; . = not tested or not shown; [ ] = dose if it differs, or a comment. Compounds with a hit are over-represented: about 1.2% of the library has one in this group of screens. Calls follow the shape of the dose curve; as a rule, active = well fitted curve in the direction sought with a large enough effect; inconclusive = small, poorly fitted or top-dose-only effect, or another doubt; inactive = no such curve, though single readings can be large; an effect the other way counts as inactive or inconclusive. % is scaled to controls: 0 for no effect and ±100 for the full control effect; potency is read from the fitted curve at half-maximal effect.

SMILES	TrxR1 substrate	NPSR antagonist	GALK inh	rTrxR1 inhibitor
N#C/C(=C/c1ccc(N2CCCCC2)o1)c1cccc(F)c1	-9%	10µM*	2%	7.1µM*
Cc1cccc(C(=O)Nc2nnc(S(=O)(=O)N(C)Cc3ccc(Cl)cc3)s2)c1	-6%	.	.	7%
O=C(CSc1ccc2nnc(-c3ccccn3)n2n1)NCc1ccco1	14%	8%[46.1 µM]	1%	45µM*
Cc1c(C(=O)O)cccc1-n1c(C)cc(/C=N/Nc2ccc([N+](=O)[O-])cn2)c1C	-10%	10µM*	8%	-19%
O=C(NCc1ccccc1)C1(C(F)(F)F)C/C(=C\Cc2ccccc2)CCCO1 (stereo unspecified)	-11%	.	.	-23%
O=Cc1[nH]c2ccccc2c1N(C(=O)CCl)c1ccccc1	6%[57.1 µM]	?	3%	3.5µM*
Cc1[nH]c(-c2ccco2)nc1C(=O)O	4%	-4%[46.1 µM]	-2%	18µM*
COc1ccc(CCC(=O)NCc2ccco2)cc1	16%[57.1 µM]	-11%[46.1 µM]	1%	11µM*
CC[N+]1(CC(=O)c2ccc(Br)cc2)CCCCC1	4%	.	.	8%
CCCOc1ccc(C(=O)CCNC(Cc2c[nH]c3ccccc23)C(=O)O)cc1 (stereo unspecified)	3%	.	.	1.8µM*
C/C=C/C=C/C(=O)N1CC2(CC(c3cccc(NC(=O)CCCCC)c3)=NO2)C[C@H]1C(N)=O (stereo partly specified)	0%	11%	3%	28µM*
COc1ccccc1-c1nc(S(=O)(=O)c2ccccc2)c(N2CCCCC2)o1	7%	.	-2%	0.89µM*
O=C(CCN1C(=O)c2ccccc2Sc2ncccc21)Nc1ccc(F)cc1F	-10%	.	.	-11%
O=C1C(Nc2ccccc2)=C/C(=N/S(=O)(=O)c2cccs2)c2ccccc21	-15%	-55%	3%	-35%
CCC(C(=O)NC1CCCCC1)n1nc(C)c2sc3ccccc3c2c1=O (stereo unspecified)	39%	.	.	131%
Cc1ccc(CN(C)C(=O)c2ccccc2Oc2ccccc2)o1	7%	-11%[46.1 µM]	-1%	11µM*
CCCC(=O)NCc1ccc2c(c1)cc(C)n2C	-4%	-8%[46.1 µM]	4%	18%
COc1ccccc1N1CCN(C(=O)CN2C(=O)COc3ccc(S(=O)(=O)N4CCCC4)cc32)CC1	3%	.	.	2%
COc1ccccc1NC(CC(=O)c1ccccc1)C(=O)OCC(=O)c1ccc(F)cc1 (stereo unspecified)	-2%	-3%[46.1 µM]	0%	35µM*
COc1cccc2cc(C(=O)C3=C(O)C(=O)N(CCN(C)C)C3c3ccc(F)cc3)oc12 (stereo unspecified)	-2%	27%[46.1 µM]	1%	-17%
O=C1CC(N2CCN(c3ccccn3)CC2)C(=O)N1c1ccc(F)cc1 (stereo unspecified)	5%[57.1 µM]	13%	0%	28%[57.1 µM]
c1coc(-c2nc3c([nH]2)CCc2nonc2-3)c1	12%	-3%[46.1 µM]	-2%	22µM*
CCOc1ccc(C(NC(=O)/C=C/c2ccco2)c2ccc(OC)c(OC)c2)cc1 (stereo unspecified)	1%	-17%[46.1 µM]	-2%	35µM*
Nc1c(N(CCO)C(=O)/C=C/c2ccco2)c(=O)[nH]c(=O)n1Cc1ccccc1	-6%	13%	2%	20µM*
CC1=NN=C(c2ccccc2)C(c2c[nH]c3ccccc23)N1O (stereo unspecified)	0%	3%	.	?
SMILES	TrxR1 substrate	NPSR antagonist	GALK inh	rTrxR1 inhibitor
O=C(/C=C/c1ccccc1[N+](=O)[O-])Nc1ccccc1	-1%	-18%	7%	21%
Cc1cc(=S)cc(C)n1CCCO	-12%	-5%[46.1 µM]	1%	13µM*
O=C(N/N=C/c1ccccn1)c1sc2ccccc2c1Cl	-10%	56%	-1%	-9%
O=C(C[n+]1csc2ccccc21)c1cccc([N+](=O)[O-])c1	2%	.	.	20%
O=C1CN(C(=O)COC(=O)c2ccc(N3CCCCCC3)c([N+](=O)[O-])c2)c2ccccc2N1	6%[57.1 µM]	-12%[46.1 µM]	0%	12%[57.1 µM]
CCOC(=O)c1ccc(NC(=O)CN(c2ccc(C)cc2)S(=O)(=O)c2c(C)noc2C)cc1	-6%	.	.	8%
Cc1cc(NS(=O)(=O)c2ccc(NC(=S)NC(=O)c3ccc(Br)cc3)cc2)no1	6%	-39%	0%	45µM*
O=C1/C(=C/c2ccc(O)cc2)COc2ccccc21	-4%	.	2%	-33%
C=C(C)CSc1cc(C)c(C#N)c2nc3ccccc3n12	35%	1%	-3%	11µM*
CC(=O)c1ccc(OCC(=O)N2CCCC2c2ccc3c(c2)OCCCO3)cc1 (stereo unspecified)	9%[57.1 µM]	.	.	14%
O=C(NC(=S)NNS(=O)(=O)c1ccc(Cl)cc1)c1cccnc1	9%	-2%	1%	18µM*
O=C(COc1cccnc1[N+](=O)[O-])c1ccc(Cl)s1	-5%	17%	1%	25µM*
CC1(C)OC(=O)C2(Cc3cc([N+](=O)[O-])ccc3N3CCCCC32)C(=O)O1 (stereo unspecified)	-3%	.	.	-14%
Cc1ccc(-c2cc(-c3ccccc3)[nH]c(=S)c2C#N)cc1	3%[57.1 µM]	-4%[46.1 µM]	-2%	-8%[57.1 µM]
CC(C)(C)n1ncc2c(=O)n(Cc3ccccc3-c3ccccc3)cnc21	-2%	.	.	11%
C=CCn1c(SCC(=O)NCc2ccco2)nnc1-c1cccc(N(C)C)c1	1%	.	.	-7%
CCOC(=O)[C@H]1[C@H]2COc3ccc(C)cc3[C@@H]2N2C(=O)CN(Cc3ccc(C)cc3)C(=O)[C@@]12C	6%[57.1 µM]	.	.	15%[57.1 µM]
COc1ccc(CCN2C(=O)CN(C3CCCCCC3)C(=O)C2c2ccc(Cl)cc2)cc1OC (stereo unspecified)	1%[57.1 µM]	.	.	13%[57.1 µM]
C/C=C1\COC(C(=O)NCc2ccccc2)(C(F)(F)F)C=C1C=C(C)C (stereo unspecified)	0%	.	.	3.2µM*
Cc1cc(C(Br)(Br)Br)nc2ccccc12	5%	.	.	3.2µM*
O=C1c2ccccc2NC(c2ccc(Br)o2)N1O (stereo unspecified)	-8%	.	.	?
CCCCn1cnc2c(SCc3ccc([N+](=O)[O-])cc3)nc(N)nc21	-4%	.	.	5%
Cc1cc2cc(C(c3nnnn3Cc3ccco3)N3CCCCC3)c(=O)[nH]c2cc1C (stereo unspecified)	10%	-7%[46.1 µM]	-1%	-18%
CC(C)(C)c1ccc(OCC(=O)NCc2ccco2)c(Br)c1	-2%	-21%[46.1 µM]	-3%	11µM*

Compound activity deposited in PubChem by National Center for Advancing Translational Sciences (NCATS).
